Data from PubChem BioAssay (Tox21).
A number with no mark means an inactive call. Calls of active or inactive are those of the source. The call rests on the fitted dose curve; in most records, active means well fitted activation curve with a large enough effect in the repeat runs; inconclusive means weak or mixed curves; inactive means flat fitted curve, though single readings scatter.
On the % scale 0 is the no-effect control and ±100 the full control effect; potency means the concentration at half of the fitted maximal effect.

Assay: A CellTox Green Cytotoxicity Assay to monitor cytotoxicity in HEK293 cells - 0 hour (AID 1224869); further: nearly all actives have a fitted effect of over 50% in size
Conditions: CellTox Green fluorescence; series mostly up to 76.8 µM; cytotoxicity: at the top concentration
Source text: National Center for Advancing Translational Sciences [NCATS]
NIH Chemical Genomics Center [NCGC]
U.S. Environmental Protection Agency [EPA]
National Institutes of Environmental Health Sciences [NIEHS]
National Toxicology Program [NTP]
Cell-based models are critical for drug discovery. Determining the natural cytotoxic effects resulting from test compounds is an essential research activity. A CellTox Green Cytotoxicity Assay to monitor cytotoxicity in real time of continues cell culture during 40 hours of the compound treatment was used to screen Tox21 10K library compounds in Hek293 cells. CellTox Green Cytotoxicity Assay is a nonlytic, homogeneous, biofluorescent method to measure cytotoxicity in cell culture after experimental manipulation. The assay system uses a proprietary asymmetric cyanine dye that is excluded from viable cells but preferentially stains the dead cell's DNA. […] Viable cells produce no appreciable increases in fluorescence. Therefore, the fluorescence signal produced by the binding interaction with dead cell DNA is proportional to cytotoxicity.
The mixture of Hek293 cell suspension and reagents were dispensed at 600cells/6 ul/well in 1536-well tissue culture treated black solid bottom plates using a Multidrop dispenser. After the assay plates were incubated at a 37 C/5% CO2 incubator for 5 hours, 23 nL of compounds dissolved in DMSO, positive and negative controls was transferred to the assay plate by a pintool work station. The plates were incubated at 37 C for 40 hours. The fluorescence intensity were measured at 0h, 8h, 16h, 24h, 32h and 40h time points using ViewLux plate reader during compound treatment.
In the case of `C=C(C)C(=O)OCCOC(=O)CC(C)=O`, the “cytotoxicity” value is reported as -0.927%.
In the case of `CCCCC(CC)C(=O)OCCOCCOCCOCCOC(=O)C(CC)CCCC` (stereo not given), the “cytotoxicity” value is reported as -7.61%.
In the case of `CCCCC(=O)O[C@]1(C(=O)CO)[C@@H](C)C[C@H]2[C@@H]3CCC4=CC(=O)C=C[C@]4(C)[C@@]3(F)[C@@H](O)C[C@@]21C`, the “cytotoxicity” value is reported as -6.48%.
With `CCC(C)(O)CCC=C(C)C` (stereo not given) the “cytotoxicity” value was 1.17%.
In the case of `C(=C\c1ccccc1)/CN1CCN(C(c2ccccc2)c2ccccc2)CC1`, the “cytotoxicity” value is reported as -7.39% [at 35.3 µM].
With `CCCC(=O)O[C@]1(C(=O)COC(=O)CC)CC[C@H]2[C@@H]3CCC4=CC(=O)CC[C@]4(C)[C@H]3[C@@H](O)C[C@@]21C` the cytotoxicity was -7.53% [at 15.8 µM].
In the case of `CC(C)(C)CC(C)(C)c1ccc(OCCO)cc1`, the “cytotoxicity” value is reported as -6.58%.
In the case of `CC1CC(=O)NN=C1c1ccc(NCC(C)(C)NCC(O)COc2cc(Cl)ccc2C#N)cc1` (stereo not given), the “cytotoxicity” value is reported as -0.285% [at 35.3 µM].
In the case of `CCC(C)(C)C1CCC(O)CC1` (stereo not given), the “cytotoxicity” value is reported as 0.962%.
In the case of `CCCCCCCCCCCCCCC[C@H](O)[C@@H](N)CO`, the Potency is reported as 19 µM (active).
With `CC(CCc1ccc2c(c1)OCO2)NN` (stereo not given) the “cytotoxicity” value was 1.43% [at 35.3 µM].
With `O=C(NCCCN1CCOCC1)c1ccc(Cl)cc1` the “cytotoxicity” value was 0.355% [at 35.3 µM].
In the case of `CCCCN(CCCC)CCCOC(=O)c1ccc(N)cc1`, the “cytotoxicity” value is reported as -6.33% [at 35.3 µM].
With `Nc1c(I)cc(I)c(C(=O)N(CCC(=O)O)c2ccccc2)c1I` the “cytotoxicity” value was -8.17% [at 35.3 µM].
With `CCCCCCCC/C=C\CCCCCCCC(=O)OC` the “cytotoxicity” value was 0.548%.
For `C=CC(=C)CCCC(C)(C)OC(C)=O`, the “cytotoxicity” value was -6.16%.
In the case of `CCOCCn1c(C2CCN(CCc3ccc(C(C)(C)C(=O)O)cc3)CC2)nc2ccccc21`, the “cytotoxicity” value is reported as 0.408% [at 35.3 µM].
For `CC1CC(O)CC(C)(C)C1` (stereo not given), the “cytotoxicity” value was 0.298%.
With `CCC(C(=O)OCCN(CC)CC)c1ccccc1` (stereo not given) the “cytotoxicity” value was -2.28% [at 35.3 µM].
In the case of `CC(C)CCCCCCOC(=O)CCCCC(=O)OCCCCCCC(C)C`, the “cytotoxicity” value is reported as 0.759%.
In the case of `C[N+]1(C)CCC(=C(c2ccccc2)c2ccccc2)CC1`, the “cytotoxicity” value is reported as 0.293% [at 35.3 µM].
With `CCOC(=O)C(C)Oc1ccc(Oc2nc3ccc(Cl)cc3o2)cc1` (stereo not given) the “cytotoxicity” value was 0.0727%.
With `Cc1cc(O)c(C(C)C)cc1Cl` the Potency was “inactive”.
With `COc1cc2c(N3CCN(C(=O)Nc4ccc(OC(C)C)cc4)CC3)ncnc2cc1OCCCN1CCCCC1` the “cytotoxicity” value was -8.06% [at 35.3 µM].
With `O=C(CS)OCCOC(=O)CS` the “cytotoxicity” value was -2.15%.
For `CCC(=O)OC/C=C/c1ccccc1`, the Potency was “inactive”.
In the case of `COc1ccccc1N=Nc1c(S(=O)(=O)O)cc2cc(S(=O)(=O)O)cc(NC(C)=O)c2c1O`, the “cytotoxicity” value is reported as -22.5%.
With `CCCCCCCCCCOS(=O)(=O)O` the “cytotoxicity” value was 7.88%.
For `c1cnc2c(n1)CCCC2`, the Potency was 43.6 µM (active).
With `COc1ccc(C(=O)c2cccc(O)c2)c(OC)c1` the “cytotoxicity” value was -12.2%.
For `CCCCCCCCSCCO`, the “cytotoxicity” value was -9.83%.
For `CC#N`, the “cytotoxicity” value was 0.738%.
For `Cc1nccn1-c1ccc(Sc2cccc(C3(C(N)=O)CCOCC3)c2)cc1`, the “cytotoxicity” value was 1.41%.
With `Cc1cc(C(=C2C=CC(=Nc3ccc(S(=O)(=O)O)cc3S(=O)(=O)O)C=C2)c2ccc(Nc3ccc(S(=O)(=O)O)cc3)cc2)ccc1N` the “cytotoxicity” value was -9.15% [at 35.3 µM].
In the case of `OCCSc1ccccc1`, the “cytotoxicity” value is reported as 13.4%.
In the case of `Cc1ccc(S)cc1`, the “cytotoxicity” value is reported as -3.61%.
In the case of `Cc1c(C(=O)NN2CCCCC2)nn(-c2ccc(Cl)cc2Cl)c1-c1ccc(Cl)cc1`, the “cytotoxicity” value is reported as -7.43% [at 35.3 µM].
For `COc1cc2c(cc1OC)-c1cc(=Nc3c(C)cc(C)cc3C)n(C)c(=O)n1CC2`, the “cytotoxicity” value was 5.14% [at 35.3 µM].
In the case of `O=C(O)c1ccc(CO)o1`, the “cytotoxicity” value is reported as -1.33%.
With `CC(=O)CC(c1ccc([N+](=O)[O-])cc1)c1c(O)c2ccccc2oc1=O` (stereo not given) the “cytotoxicity” value was 0.323% [at 35.3 µM].
